Bioassay records as filed in PubChem.
PLK1 PBD inh = inhibitors of human PLK1 polo-box domain binding. 360,000 tested, 2.8% active. Potency, µM, most hits filed as inhibitors. Plk1 PBD binding of FITC phosphopeptide, fluorescence polarization. AID 720504; note: series mostly up to about 57 µM; nearly all actives have a fitted effect of over 65% in size
WRN inhibitor = blocks human WRN helicase. WRN helicase unwinding, fluorescent forked duplex, kinetic. Potency, µM (top dose mostly 114 µM), usual class: inhibitors. Q14191. 360,000 tested, 0.46% active. AID 651768; note: nearly all actives have a fitted effect of over 55% in size
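Enzyme (20 nM final) and test compound sit together 15 min at room temperature before substrate addition. Substrate is a single-forked duplex oligonucleotide (100 nM) labelled with fluorophore and quencher, with 2 mM ATP; helicase unwinding raises red fluorescence, read kinetically.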
FEN1 inh = blocks human flap endonuclease 1; Recombinant FEN1 flap cleavage, fluorescence, 15 min; Potency, µM (titrated, usually from 114 µM), hits mostly inhibitors; 390,000 tested, 0.35% active; AID 588795; note: nearly all actives have a fitted effect of over 65% in size
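Enzyme 10 nM, 15 min RT preincubation with compound; start with substrate 50 nM final; reads at 0 and 15 min; qHTS titration, four-parameter Hill fit.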
TCR act = activates T cell receptor signaling. primary human leukocytes, anti-CD3, IL-2 HTRF, 48 h. Potency, µM (titrated, usually from 9.22 µM), most hits filed as activators. 330,000 tested, under 10 active. AID 504894
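IL-2 release read by HTRF sandwich (Eu cryptate donor, d2 acceptor, 665 nm emission) after 48 hr exposure of primary human leukocytes to compound together with anti-CD3 beads in the absence of co-stimulatory signals.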
PI5P4Ka inh = blocks human PI5P4K alpha kinase activity. P48426. PI5P4Kalpha enzyme, ADP-Glo luminescence, 60 min; stronger effect = lower value. max response, %. 330,000 tested, 1.2% active. AID 652105; active = max response of -50% or lower; inconclusive = between -30% and -50%; inactive = -30% or higher; note: value at the top dose of about 77 µM
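Controls without substrate or without enzyme flank wells where PI5P4Kalpha converts substrate using 5 microM ATP (final). Incubation lasts 60 minutes at room temperature; ADP formed is read by ADP-Glo luminescence.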
VDR inh = blocks the human vitamin D receptor | VDR-SRC2-3 peptide fluorescence polarization, 2 h | Potency, µM, usual class: inhibitors | 400,000 tested, 0.93% active | P11473
Target sequence (P11473 whole entry, looked up): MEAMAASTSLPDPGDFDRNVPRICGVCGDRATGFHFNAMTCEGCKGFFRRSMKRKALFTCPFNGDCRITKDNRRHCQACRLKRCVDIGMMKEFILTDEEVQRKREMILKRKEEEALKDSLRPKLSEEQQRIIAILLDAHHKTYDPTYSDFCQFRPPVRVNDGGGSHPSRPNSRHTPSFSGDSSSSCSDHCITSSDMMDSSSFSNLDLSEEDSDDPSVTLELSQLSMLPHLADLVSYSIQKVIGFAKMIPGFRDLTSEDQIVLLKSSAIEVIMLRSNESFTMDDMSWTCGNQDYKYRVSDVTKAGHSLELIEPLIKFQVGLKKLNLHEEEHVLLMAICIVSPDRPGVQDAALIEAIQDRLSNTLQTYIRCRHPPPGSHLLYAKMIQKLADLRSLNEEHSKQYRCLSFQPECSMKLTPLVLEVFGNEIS
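FP read-out; VDR + SRC2-3 coactivator peptide; 23 nl compound by pintool; 2 h RT incubation; reagents held at 4 deg C, protected from light.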
TbPYK confirm = confirmation of Trypanosoma brucei pyruvate kinase inhibitors; recombinant TbPYK, Kinase-Glo ATP luminescence; shares compounds with PLK1 PBD inh; Potency, µM (highest dose often 76.9 µM), usual class: inhibitors; 890 tested, 67% active; note: nearly all actives have a fitted effect of over 70% in size
TbPYK orthogonal = orthogonal confirmation of Trypanosoma brucei pyruvate kinase inhibitors. shares compounds with PLK1 PBD inh. recombinant TbPYK, ADP-Glo luminescence, 60 min. Potency, µM (highest dose often 76.9 µM), actives largely listed as inhibitors. 890 tested, 62% active. AID 720584; note: nearly all actives have a fitted effect of over 75% in size
A number is an active result; n = inactive; u = inconclusive; x = not tested or not shown; ! = repeats disagree; [ ] = dose if it differs, or a comment. Only some compounds are listed: those with a hit (about 3.7% of all), similar ones and a draw of the others. Unless noted, calls come from the whole dose curve; as a rule, active = well fitted curve in the direction sought with a large enough effect; inconclusive = small, poorly fitted or top-dose-only effect, or another doubt; inactive = no such curve, though single readings can be large; an effect the other way counts as inactive or inconclusive.

SMILES	PLK1 PBD inh	WRN inhibitor	FEN1 inh	TCR act	PI5P4Ka inh	VDR inh	TbPYK confirm	TbPYK orthogonal
CN(C)C(=S)N=Nc1[nH]c2ccccc2c1O	17µM	n	n	n	n	n	5.6µM	6.3µM
COc1ccc(O)c(/C=c2/sc3nc4cc(C)c(C)cc4n3c2=O)c1	10.6µM	n	n	n	u	u	10µM	11.2µM
Cc1cc(Nc2cccc(C(F)(F)F)c2)nc2ccc(NC(=O)c3cncc(Br)c3)cc12	x	x	n	x	x	n	x	x
CCN(CC)c1ccc(C(=O)NNC(=O)CCl)cc1	n	n	n	n	n	n	x	x
Cc1ccccc1OCC(O)Cn1c(N2CCCCC2)nc2c1c(=O)[nH]c(=O)n2C (stereo unspecified)	n	n	n	n	n	n	x	x
COc1ccc(N2C(=O)NC(NS(=O)(=O)c3ccccc3)(C(F)(F)F)C2=O)cc1 (stereo unspecified)	n	n	n	n	n	n	x	x
CCOC(=O)NC(=O)COC(=O)CCCSc1nc2ccccc2s1	n	n	n	n	n	n	x	x
COc1ccc(/C=C2/C(=O)ON=C2C)cc1Br	1.9µM	u	n	n	n	u	u	u
CCN(Cc1ccccc1)C(=O)C1CCN(CC2CC=CCC2)CC1 (stereo unspecified)	n	n	n	n	n	n	x	x
CCn1nnc2c(N3CCCC3)ncnc21	x	x	n	x	x	u	x	x
CCOCCCNC(=O)C(c1ccc(Cl)cc1)N(Cc1ccc2c(c1)OCO2)C(=O)c1ccc(NC(C)=O)cc1 (stereo unspecified)	x	x	n	x	x	n	x	x
CC(C)CCNC(=O)NC(=O)CSc1ccc(S(=O)(=O)N2CCOCC2)cn1	u	n	n	n	n	n	16µM	14µM
CCOc1cc2c(c3c1C(c1ccccc1)N(S(=O)(=O)c1ccc(C)cc1)C3)C(=O)C=CC2=O (stereo unspecified)	u	n	x	x	-85	x	1.6µM	2.8µM
O=C(/C=C/c1ccc(Br)cc1)NC(=O)c1ccccc1O	n	n	n	n	n	n	x	x
COc1cc(/C=C2\SC(c3ccc(C)cc3)=NC2=O)cc(OC)c1O	n	u	u	n	x	u	35.5µM	u
CCn1cc(/C=C/C(=O)Nc2ccn(Cc3c(F)c(F)cc(F)c3F)n2)cn1	n	n	n	n	n	u	7.9µM	13µM
CCOc1ccc(CNC(=O)c2ccc3c(Cl)c4c(nc3c2)CCCC4)cc1	x	x	n	x	x	n	x	x
CCOc1ccc(C(=O)Oc2c(Sc3ccccc3)c(C)nn2C(C)(C)C)cc1OCC	x	x	n	x	x	n	x	x
Cc1ccc2oc(C(=O)N(C)Cc3ccc(C)o3)c(C)c2c1	u	n	n	n	n	u	16µM	28µM
O=S(=O)(Nc1cc(Sc2cccc3cccnc23)c(O)c2ccccc12)c1ccc(F)cc1	1.5µM	22µM	u	n	n	22µM	1.4µM	2.2µM
CCOc1ccc(NC(=O)CN2C(=O)/C(=C3\SC(=S)N(C4CCS(=O)(=O)C4)C3=O)c3ccccc32)cc1 (stereo unspecified)	u	n	n	n	n	n	x	x
CCN(CC)c1ccc(C(=C2C=CC(=[N+](CC)CC)C=C2)c2ccc(N(CC)CC)cc2)cc1	30µM	n	u	n	-73	u	22µM	n
Oc1[nH]c(=S)sc1C=C1N=c2ccccc2=N1	n	n	n	n	n	n	22.4µM	u
CC1CCN(CCOc2ccc(C(=O)c3ccccc3)cc2)CC1	n	n	n	x	n	n	x	x
CN(C)c1oc(-c2ccccc2[N+](=O)[O-])nc1C#N	27µM	n	n	n	n	32µM	1.8µM	4.5µM
SMILES	PLK1 PBD inh	WRN inhibitor	FEN1 inh	TCR act	PI5P4Ka inh	VDR inh	TbPYK confirm	TbPYK orthogonal
COc1ccc(NC(=O)CSc2nc(N3CCCCC3)nc(N3CCCCC3)n2)cc1	n	n	n	n	x	n	x	x
CCOc1cc(C(=O)NCC(=O)N2CCC3(CC2)NCCc2[nH]cnc23)cc(OCC)c1OCC	u	n	n	n	n	n	x	x
COc1ccc(C(=O)N(Cc2ccco2)Cc2cccs2)c(OC)c1	x	x	n	x	x	u	x	x
COc1c(Cl)cc(Cl)cc1CNCCSc1nnnn1C	x	x	n	x	x	n	x	x
CCOC(=O)c1ccc2c(c1)C1C=CCC1C(C(=O)OCC)N2 (stereo unspecified)	n	n	u	n	u	n	n	n
Cc1ccsc1/C=N/Nc1nc(=O)[nH]nc1C	n	n	n	n	u	n	17.8µM	n
CCCCCCC(=O)N(O)C1CC(=O)N(c2ccc(F)cc2)C1=O (stereo unspecified)	26.7µM	28.2µM	n	n	n	39.8µM	u	u
CN(C)c1ccc(-c2ccc3ncnc(N(C)C)c3c2)cc1	x	x	x	x	x	n	x	x
N#Cc1cc2c(nc1SCC(=O)N1CCCCC1)CCCCC2	27µM	n	n	n	n	u	13µM	13µM
N#C/C(=C/c1ccc(N2CCOCC2)o1)c1ccc(Br)cc1	n	n	n	n	n	35µM	u	35µM
COc1cc(C=C2C(=O)C=CC2=O)ccc1O	5.3µM	10µM	x	x	-104	x	1.1µM	1.1µM
CCOC(=O)C1=C(C)c2ccccc2N(C(=O)OC)C1(C)C(=O)OCC (stereo unspecified)	u	n	n	n	n	u	31.6µM	39.8µM
CCCCC(=O)NNC(=S)NC(=O)c1cccc([N+](=O)[O-])c1	u	n	n	n	x	u	x	x
CCCCC1(C)OC(=O)C(=Cc2ccc(-c3ccc(Cl)c(C(=O)O)c3)o2)C(=O)O1 (stereo unspecified)	4.2µM	u	n	n	n	22µM	16µM	32µM
O=C1c2cccc3cccc(c23)C(=O)C1(O)O	u	20µM	1µM	n	u	u	6.31µM	5.01µM
Cc1ccccc1Nc1cc(C(=O)NC2CCCC2)c2ccccc2n1	x	x	n	x	x	n	x	x
CN1CCN(C2(CNC(=O)c3ccc(C(C)(C)C)cc3)CCCCC2)CC1	x	x	n	x	x	n	x	x
CCc1ccccc1OCCCCCNCCO	n	n	n	x	x	n	x	x
Cc1ccc2c(c1)C(N1CCCC1=O)CC(c1ccco1)N2 (stereo unspecified)	u	n	n	n	u	n	n	n
Cc1ccc2c(c1)sc[n+]2Cc1ccccc1	2.99µM	n[11.6 µM]	n	x	x	25.1µM	n	u
O=C(Nc1cnn(Cc2ccc(Cl)cc2)c1)c1cccs1	6.7µM	n	u	n	u	u	n	n
O=C1NC(=S)CN1c1ccccc1	27µM	n	n	n	-59	32µM	u	u
CCNc1nc(NC(C)(C)C)nc(N2CCCC2)n1	n	n	n	n	n	n	x	x
